NS1 function inh: influenza NS1 inhibition | Potency, µM (doses to about 46.1 µM) | AID 2326 | 270,000 compounds, 0.4% hits; calls by dose curve; note: actives are rising curves; nearly all actives have a fitted effect of over 50% in size
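In this qHTS, NS1 from influenza A is expressed in budding yeast, where it slows growth. Cells are switched from glucose to 2% galactose medium (pH 6.0, -URA), treated with compound, and growth recovery is read at OD600.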
AmpC detergent: blocks E. coli AmpC beta-lactamase in detergent assay | P00811 | AmpC hydrolysis of nitrocefin, absorbance 480 nm, 0.01% Triton | Potency, µM (doses to about 114 µM), actives largely listed as inhibitors | 370,000 compounds, 0.041% hits | AID 485294; note: nearly all actives have a fitted effect of over 25% in size
Target sequence (P00811 whole entry, looked up): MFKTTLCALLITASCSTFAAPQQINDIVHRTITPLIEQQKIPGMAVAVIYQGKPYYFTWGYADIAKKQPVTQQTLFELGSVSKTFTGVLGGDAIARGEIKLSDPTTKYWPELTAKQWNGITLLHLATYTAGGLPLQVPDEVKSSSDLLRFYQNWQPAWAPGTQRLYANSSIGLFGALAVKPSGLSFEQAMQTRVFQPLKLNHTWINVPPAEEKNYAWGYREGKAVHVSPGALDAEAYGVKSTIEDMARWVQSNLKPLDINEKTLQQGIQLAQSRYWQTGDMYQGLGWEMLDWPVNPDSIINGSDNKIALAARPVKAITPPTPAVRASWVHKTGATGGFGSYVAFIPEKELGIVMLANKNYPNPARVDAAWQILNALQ
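20 mM phosphate pH 7.0 + 0.01% (detergent screen) or 0.0001% Triton X-100; 5.3 nM AmpC reagent; cpd preinc 15 min RT; nitrocefin (800 uM stock) to start; A480 q20 s × 4 min; Activity was normalised to no-enzyme and no-compound control wells.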
Shiga inhibitor: inhibitors of Shiga toxin in Vero cells; AID 2315; Vero cells, Shiga toxin protein synthesis inhibition reporter; inhibition, % at 38.7 µM; 290,000 compounds, 9.2% hits; in the data active = inhibition mostly above about 28%, no sharp cut-off; inactive = mostly below about 43%
CHX counter: affects cycloheximide protein synthesis inhibition readout, counter-screen; cell reporter, cycloheximide protein synthesis inhibition counterscreen; max response, %; 300,000 compounds, 12% hits; in the data active = max response mostly above about 13%, no sharp cut-off; inactive = mostly below about 14%; note: read at 38.3 µM for the half of the compounds with a filed dose
AmpC inh no detg: blocks E. coli AmpC beta-lactamase in detergent-free assay; AmpC nitrocefin hydrolysis, absorbance 480 nm, 0.0001% Triton; Potency, µM (doses to about 57.1 µM), hits mostly inhibitors; 330,000 compounds, 0.52% hits; P00811; note: nearly all actives have a fitted effect of over 20% in size
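20 mM phosphate pH 7.0 + 0.01% (detergent screen) or 0.0001% Triton X-100; 5.3 nM AmpC reagent; cpd preinc 15 min RT; nitrocefin (800 uM stock) to start; A480 q20 s × 4 min; Activity was normalised to no-enzyme and no-compound control wells.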
Large screens that a line does not name were inactive. Shown is part of a subset that was picked to be rich in hits. Unless noted, calls come from the whole dose curve; as a rule, active = well fitted curve in the direction sought with a large enough effect; inconclusive = small, poorly fitted or top-dose-only effect, or another doubt; inactive = no such curve, though single readings can be large; an effect the other way counts as inactive or inconclusive.

Cc1c(Cl)cccc1NC(=O)c1cnc2sc(N3CCOCC3)nn2c1=O	none (no result: NS1 function inh, Shiga inhibitor, CHX counter, AmpC inh no detg)
COCCNC(=O)C(c1ccc(C)cc1)N(C(=O)CCC(=O)Nc1ccccn1)c1ccc(C)cc1 (configuration not stated)	none
COc1ccc(NC(=O)Cn2c(=O)cc(C)c3c(C)nn(C)c32)cc1	none (no result: NS1 function inh, Shiga inhibitor, CHX counter, AmpC inh no detg)
CCC1CCCCN1C(=O)CCCc1ccccc1 (configuration not stated)	Shiga inhibitor 70, CHX counter 35
CCC1CCCCN1C(=O)CCS(=O)(=O)c1cc2c(cc1C)NC(=O)CO2 (configuration not stated)	none (no result: NS1 function inh, Shiga inhibitor, CHX counter, AmpC inh no detg)
CCCCNC(=O)c1ccccc1C(=O)NCCCC	AmpC inh no detg 1.1µM
Cc1nc(-c2ccccc2)cs1	none
COc1ccccc1OCc1cc(C(=O)N2CCN(C)C(c3ccccc3)C2)no1 (configuration not stated)	Shiga inhibitor 81, CHX counter 59 (no result: NS1 function inh)
Fc1ccc(N2CCN(Cc3cccn3-c3nnc(N4CCN(C5CCCCC5)CC4)s3)CC2)cc1	none (no result: NS1 function inh, Shiga inhibitor, CHX counter, AmpC inh no detg)
COC(=O)c1ccccc1NC(=O)CN(c1ccc(Cl)cc1)S(=O)(=O)c1ccc(OC)cc1	none (no result: NS1 function inh, Shiga inhibitor, CHX counter, AmpC inh no detg)
COc1cccc(CNC(=O)c2ccc3c(c2)c(C)c(C)n3Cc2ccccc2)c1OC	none (no result: NS1 function inh, Shiga inhibitor, CHX counter, AmpC inh no detg)
CC(C)(C)OC(=O)NC(CNCc1ccccc1)Cc1ccccc1 (configuration not stated)	AmpC detergent inconclusive (no result: NS1 function inh, Shiga inhibitor, CHX counter)
CN(C(=S)NC(=O)/C=C/c1ccc(F)cc1)C1CCCCC1	none
CC(C)(C)n1ncc2c(=O)n(CC(=O)NCc3ccco3)cnc21	AmpC detergent inconclusive, Shiga inhibitor 67.0, CHX counter 45.9
O=C(CSc1nc2ncccc2o1)Nc1ccc(Cl)cc1F	none (no result: NS1 function inh, Shiga inhibitor, CHX counter, AmpC inh no detg)
COc1ccc(CC(=O)Nc2ccc(-c3csc(C)n3)cc2)cc1	AmpC detergent inconclusive
Cc1cc(=O)oc2cc(NC(=O)c3cccc(S(=O)(=O)N(C)C)c3)ccc12	Shiga inhibitor 65.6, CHX counter 28.5
O=C(c1ccccc1)c1cnc(Nc2ccc(Cl)c(Cl)c2)s1	none
COc1ccccc1N(CC(=O)N(C)Cc1ccccc1)S(=O)(=O)c1cccs1	none (no result: NS1 function inh, Shiga inhibitor, CHX counter)
CCCc1cc(C(N)=O)c(NC(=O)c2ccco2)s1	AmpC detergent inconclusive, Shiga inhibitor active, CHX counter 29
COc1ccc(C(=O)OCCOc2ccccc2C(C)=O)c(O)c1	CHX counter 13
CCOc1ccccc1CNC(=O)c1c(C)oc2ncnc(N3CCOCC3)c12	none (no result: NS1 function inh, Shiga inhibitor, CHX counter, AmpC inh no detg)
COc1cccc(C(=O)Nc2ccc(C)cc2)c1	Shiga inhibitor 88, CHX counter 30
Cc1nc2c(-c3ccc(Cl)cc3)cnn2c2c1CCC2	AmpC detergent inconclusive, Shiga inhibitor 68, CHX counter 35 (no result: NS1 function inh)
C=CCn1c(COc2ccc3c(c2)CCCC3)nnc1SCC(=O)Nc1cccc(SC)c1	Shiga inhibitor 58.0, CHX counter 46.7
Nc1cccc2c(=O)[nH]ccc12	none (no result: NS1 function inh, AmpC detergent, AmpC inh no detg)
Cc1ccc(C)c(OCc2cc(C(=O)N3CCN(c4ccccc4)CC3)no2)c1	Shiga inhibitor 98, CHX counter 93
COc1ccc(C2/C=C\CN(C(=O)C3CC3)C(Cc3ccccc3)C(=O)N2Cc2ccc(F)cc2)cc1 (configuration not stated)	none (no result: NS1 function inh, AmpC detergent, AmpC inh no detg)
CCC(=O)Nc1ccc(-c2csc(C)n2)cc1	AmpC detergent inconclusive, CHX counter 23
O=C(Nc1ccccc1)O/N=C/c1ccncc1	CHX counter 17
CC(=O)Nc1ccc(Oc2cnc3ccccc3n2)cc1	none
Cc1cc(C(=O)COc2ccccc2Cl)c(C)n1-c1ccc2c(c1)OCO2	Shiga inhibitor 93, CHX counter 53
OCCCn1c(-c2ccccc2)n[nH]c1=S	Shiga inhibitor 37, CHX counter 21
O=C(c1cc(-c2ccc(Cl)cc2)n(-c2ccc(Cl)cc2Cl)n1)N1CCOCC1	NS1 function inh inconclusive
C/C(=N\OCc1ccc(C#N)cc1)c1ccc(S(=O)(=O)N(C)C)cc1	Shiga inhibitor 80.4, CHX counter 48.4
CCc1ccc2oc(C(=O)N(Cc3ccc(N(C)C)cc3)Cc3ccco3)c(C)c2c1	none (no result: NS1 function inh, Shiga inhibitor, CHX counter, AmpC inh no detg)
